In PubChem BioAssay (Tox21) one finds Potency, activity change, negative = cytotoxicity and viability change, negative = cytotoxic data, which are given here for 32 compounds.

Results filed as inconclusive are left out. Unmarked numbers belong to inactive results. The source made the active and inactive calls. Unless noted, calls come from the whole dose curve; as a rule, active = well fitted curve in the direction sought with a large enough effect in the repeat runs; inconclusive = weak or mixed curves; inactive = no such curve, though single readings can be large; an effect the other way counts as inactive or inconclusive.

Assay [1] can be described thus: qHTS assay to identify aromatase inhibitors - cell viability counter screen (AID 743084).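 Note: cells stimulated with testosterone during compound exposure; nearly all actives have a fitted effect of over 55% in size.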 Note: potency is the fitted concentration of half-maximal effect.
For assay [2], the target named is Aryl hydrocarbon receptor (Homo sapiens) (UniProt P35869). Briefly: qHTS assay to identify small molecule that activate the aryl hydrocarbon receptor (AhR) signaling pathway (AID 743085).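 For activation: HG2L7.5c1 human HepG2 liver cells with stably integrated DRE-driven firefly reporter; series mostly up to about 70 µM.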 Note: nearly all actives have a fitted effect of over 15% in size. Note: potency is the fitted concentration of half-maximal effect. Summed up: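 A multiplexed format paired cell viability (CellTiter-Fluor fluorescence) with AhR-dependent luciferase output (ONE-Glo luminescence) in the same wells of HepG2 DRE-luc cells after 24 h compound exposure at 37C.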

Assay [3] has as its target Peroxisome proliferator-activated receptor gamma (Homo sapiens) (UniProt P37231). Description: qHTS assay to identify small molecule antagonists of the peroxisome proliferator-activated receptor gamma (PPARg) signaling pathway (AID 743191; calls by dose curve; note: nearly all actives have a fitted effect of over 30% in size; note: potency is the fitted concentration of half-maximal effect). In short, it runs like this:
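GeneBLAzer PPARg UAS-bla HEK293H cells, 5 h post-plating, exposed to compounds 17 h at 37C. LiveBLAzer B/G FRET substrate added for 1 h at room temperature; beta-lactamase reporter read by fluorescence intensity.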

The nature of assay [4]: qHTS assay to identify small molecule antagonists of the peroxisome proliferator-activated receptor gamma (PPARg) signaling pathway - cell viability counter screen (AID 743194). Note: nearly all actives have a fitted effect of over 55% in size. Note: potency is the fitted concentration of half-maximal effect. In short, it runs like this: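 Cytotoxicity counter screen in PPARg-bla HEK293H cells, same wells as reporter assay. Compounds plus 50 nM rosiglitazone (final) for 17 h at 37 C, then viability read by CellTiter-Glo luminescence.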

Assay [5] can be described thus: qHTS assay for small molecule agonists of the antioxidant response element (ARE) signaling pathway (AID 743202; active = well fitted activation curve with a large enough effect in the signal ratio in the repeat runs, not every such curve was filed as active; the % refers to the signal ratio; note: potency is the fitted concentration of half-maximal effect). In short, it runs like this: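 ARE-bla HepG2 cells (beta-lactamase reporter under the antioxidant response element), plated 5 hours, then exposed to compounds 16 hours at 37 C. LiveBLAzer B/G FRET substrate added for 2 hours at room temperature; fluorescence intensity read.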

Assay [6] is described as follows: qHTS assay for small molecule agonists of the antioxidant response element (ARE) signaling pathway - cell viability counter screen (AID 743203; calls by dose curve; note: nearly all actives have a fitted effect of over 55% in size; note: potency is the fitted concentration of half-maximal effect). In short, it runs like this: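 CellSensor ARE-bla HepG2 cells, 2,000 per well, rested 5 hrs at 37C/5% CO2, then exposed to compound in DMSO for 16 hrs; viability read as CellTiter-Glo luminescence after 30 min at room temperature, in the reporter wells.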

Assay [7] in a line: qHTS assay for small molecule activators of the heat shock response signaling pathway - cell viability counter screen (AID 743209). Note: nearly all actives have a fitted effect of over 50% in size. In short, it runs like this: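 CellSensor HSE-bla HeLa cells, plated overnight at 37 C/5% CO2, were exposed to compounds in DMSO for 5 h at 37 C. Viability was then read in the same wells by CellTiter-Glo luminescence after 30 min at room temperature.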

Assay [8] can be described thus: qHTS assay for small molecule activators of the heat shock response signaling pathway (AID 743210; active = well fitted activation curve with a large enough effect in the signal ratio in the repeat runs, with a control signal flat, not every such curve was filed as active; the % refers to the signal ratio; note: series mostly up to about 63 µM). In short, it runs like this: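 HSE-bla HeLa cells (beta-lactamase reporter under heat shock response elements), plated overnight, then exposed to compounds 5 h at 37 C; LiveBLAzer B/G FRET substrate added, 2.5 h at room temperature, fluorescence intensity read.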
Assay [9] in a line: qHTS assay to identify small molecule that activate the aryl hydrocarbon receptor (AhR) signaling pathway - cell viability counter screen (AID 743086).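 For viability change, negative = cytotoxic: HepG2 liver cells carrying the AhR DRE luciferase reporter; series mostly up to about 70 µM.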 Note: nearly all actives have a fitted effect of over 45% in size. Note: potency is the fitted concentration of half-maximal effect. Summed up: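 HepG2-AhR-luc (HG2L7.5c1) cells, 4000/well, treated 24 h at 37 C with compound; viability measured as CellTiter-Fluor fluorescence after 30 min in the same wells as the luciferase read.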
Assay [10] concerns the target Peroxisome proliferator-activated receptor gamma (Homo sapiens) (UniProt P37231). Description: qHTS assay to identify small molecule agonists of the peroxisome proliferator-activated receptor gamma (PPARg) signaling pathway (AID 743094; active = well fitted activation curve with a large enough effect in the signal ratio in the repeat runs, not every such curve was filed as active; the % refers to the signal ratio; note: potency is the fitted concentration of half-maximal effect). In short, it runs like this:
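GeneBLAzer PPARg UAS-bla HEK293H cells carrying a stably integrated beta-lactamase reporter were pre-incubated 5 h at 37C, then exposed to compounds in DMSO for 17 h at 37C; LiveBLAzer B/G FRET substrate was added for 1 h at room temperature and fluorescence read.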
% is set by controls: 0 for no effect and ±100 for the full control effect.

Aryl hydrocarbon receptor (Homo sapiens), sequence (P35869 whole entry, looked up): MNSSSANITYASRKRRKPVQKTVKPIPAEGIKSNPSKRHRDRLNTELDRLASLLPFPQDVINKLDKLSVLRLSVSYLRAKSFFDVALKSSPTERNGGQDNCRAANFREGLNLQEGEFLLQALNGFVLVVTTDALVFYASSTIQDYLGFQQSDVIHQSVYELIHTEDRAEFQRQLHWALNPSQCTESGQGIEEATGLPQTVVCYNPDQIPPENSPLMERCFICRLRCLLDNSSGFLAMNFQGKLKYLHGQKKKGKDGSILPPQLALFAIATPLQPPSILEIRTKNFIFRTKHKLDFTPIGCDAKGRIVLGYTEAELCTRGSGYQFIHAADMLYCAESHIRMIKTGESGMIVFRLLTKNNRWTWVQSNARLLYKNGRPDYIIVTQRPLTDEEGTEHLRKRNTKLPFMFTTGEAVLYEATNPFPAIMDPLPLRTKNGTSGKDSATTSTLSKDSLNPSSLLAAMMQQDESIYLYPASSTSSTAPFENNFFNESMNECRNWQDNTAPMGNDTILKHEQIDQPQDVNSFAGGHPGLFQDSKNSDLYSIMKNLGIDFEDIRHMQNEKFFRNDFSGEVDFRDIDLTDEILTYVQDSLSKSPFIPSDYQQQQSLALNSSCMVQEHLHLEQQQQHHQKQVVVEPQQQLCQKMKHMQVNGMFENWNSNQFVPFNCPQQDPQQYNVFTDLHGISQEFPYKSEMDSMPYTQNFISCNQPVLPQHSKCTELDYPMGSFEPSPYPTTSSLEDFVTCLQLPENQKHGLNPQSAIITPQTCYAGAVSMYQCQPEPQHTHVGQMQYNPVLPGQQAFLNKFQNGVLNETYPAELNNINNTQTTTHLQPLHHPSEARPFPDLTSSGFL
Peroxisome proliferator-activated receptor gamma (Homo sapiens), sequence (P37231 whole entry, looked up): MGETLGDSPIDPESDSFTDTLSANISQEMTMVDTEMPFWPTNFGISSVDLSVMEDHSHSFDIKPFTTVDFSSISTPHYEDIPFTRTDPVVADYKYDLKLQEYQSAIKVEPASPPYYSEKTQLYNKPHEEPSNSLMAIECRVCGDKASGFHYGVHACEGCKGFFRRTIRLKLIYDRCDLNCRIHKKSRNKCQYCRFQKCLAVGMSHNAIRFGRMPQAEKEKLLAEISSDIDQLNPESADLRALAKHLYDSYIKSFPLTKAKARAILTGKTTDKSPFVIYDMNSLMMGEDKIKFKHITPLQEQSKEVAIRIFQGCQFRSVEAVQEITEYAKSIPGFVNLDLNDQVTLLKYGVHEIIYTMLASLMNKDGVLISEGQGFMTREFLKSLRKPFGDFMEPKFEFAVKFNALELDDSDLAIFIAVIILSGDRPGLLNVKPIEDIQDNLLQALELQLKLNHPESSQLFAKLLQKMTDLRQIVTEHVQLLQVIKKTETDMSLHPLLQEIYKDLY

`C[N+](C)(C)CCOC(=O)CCC(=O)OCC[N+](C)(C)C`: the Potency entry in [1], in assay [2], in [3], in assay [4], in [5] and in assay [6] was “inactive” in each case. Further, the Potency result in assay [7] and in assay [8] was “inactive” in each case.

With `COc1ccnc(CS(=O)c2nc3ccc(OC(F)F)cc3[nH]2)c1OC` (centres undefined), the Potency entry in [1], in [9], in [10], in [3], in [4] and in assay [6] was “inactive” in each case. For the same compound, the Potency entry in [7] and in assay [8] was “inactive” each time.

Take `C[N+]1(CC2COC(c3ccccc3)(C3CCCCC3)O2)CCCCC1` (centres undefined): the Potency entry in assay [1], in assay [2], in assay [3], in assay [4], in [5] and in [6] was “inactive” each time. Besides, the Potency entry in assay [7] and in assay [8] was “inactive” throughout.

In the case of `CC(C)CC(=O)C1C(=O)c2ccccc2C1=O`, the Potency result in assay [1], in assay [9], in assay [4], in assay [6], in assay [7] and in assay [8] was “inactive” throughout.

In the case of `C#C[C@]1(O)CC[C@H]2[C@@H]3CCc4cc(OC5CCCC5)ccc4[C@H]3CC[C@@]21C`, the Potency entry in assay [1], in assay [10], in assay [4], in assay [7] and in assay [8] was “inactive” throughout.

Regarding `Cc1cccc(C)c1OCC(=O)N[C@@H](Cc1ccccc1)[C@@H](O)C[C@H](Cc1ccccc1)NC(=O)[C@H](C(C)C)N1CCCNC1=O`, the Potency entry in [2], in [6] and in [7] was “inactive” in each case. For the same compound, the Potency was 23.7 µM (active) in [9] and 29.8 µM (active) in assay [5].

As for `O=C(O)c1ccc(-n2nc(-c3ccccc3O)nc2-c2ccccc2O)cc1`, the Potency result in assay [2], in assay [9], in [6] and in assay [7] was “inactive” throughout.

For `CCCOC(C(=O)OC1CCN(C)CC1)(c1ccccc1)c1ccccc1`, the Potency entry in assay [2], in assay [10], in assay [3], in [4], in [6] and in [7] was “inactive” each time. The Potency result in assay [8] was “inactive”. Also, in assay [9], the Potency was 29.8 µM (active).

Consider `COC(=O)C1=C(C)NC(COC(N)=O)=C(C(=O)OC(C)C)C1c1cccc(Cl)c1Cl` (centres undefined), for which the Potency entry in assay [2], in assay [6] and in assay [7] was “inactive” throughout.

Turning to `CN(C)CCCN1c2ccccc2Sc2ccccc21`, the Potency result in assay [2], in [10], in [7] and in [8] was “inactive” in each case.

In the case of `CCCCCCCCCCCCCCOS(=O)(=O)O`, the Potency entry in assay [2], in assay [9], in assay [10] and in assay [4] was “inactive” each time. The Potency in assay [6] was 61.1 µM (active).

Take `Cc1cc(N)c2cc(NC(=O)Nc3ccc4nc(C)cc(N)c4c3)ccc2n1`: the Potency entry in assay [1], in assay [9] and in [7] was “inactive” in each case.

With `CN1CCC(=C2c3ccccc3Sc3ccccc32)CC1`, the Potency entry in [2], in assay [10], in assay [5], in [7] and in assay [8] was “inactive” each time.

Turning to `O=C(CS)Nc1ccccc1`, the Potency entry in assay [1], in assay [10], in assay [5], in assay [6] and in assay [7] was “inactive” in each case.

Consider `Brc1c2ccccc2c(Br)c2ccccc12`, for which the activity change, negative = cytotoxicity is 12.2% [at 8.47 µM] in assay [1], 7.41% [at 5.95 µM] in assay [4] and 2.9% [at 5.95 µM] in assay [7]. Besides, the values for the viability change, negative = cytotoxic in assay [9] and in assay [6] were -2.96% [at 8.47 µM] and 3.8% [at 8.36 µM], respectively.

Consider `COc1ccc(C(=O)c2ccc(OC)cc2O)c(O)c1`, for which the Potency result in assay [1], in [9], in [10], in assay [6], in [7] and in assay [8] was “inactive” throughout.

`O=S(c1cc(Cl)cc(Cl)c1O)c1cc(Cl)cc(Cl)c1O`: the Potency result in assay [2] and in assay [9] was “inactive” in each case. Besides, the Potency in assay [4] was 26.6 µM (active); in [6], 11.9 µM (active).

Consider `CCCCC/C=C\C/C=C\CCCCCCCC(=O)NC(C)c1ccccc1` (centres undefined), for which the Potency result in assay [1], in [10], in assay [4], in [6] and in [7] was “inactive” throughout. In addition, in [5], the Potency was 29.8 µM (active).

For `CCCCC1=NC2(CCCC2)C(=O)N1Cc1ccc(-c2ccccc2-c2nn[nH]n2)cc1`, the Potency result in [2], in assay [9], in assay [4], in [6], in assay [7] and in [8] was “inactive” each time.

Consider `c1cc(CCCc2ccncc2)ccn1`, for which the Potency result in assay [1], in assay [10], in [4], in [5], in assay [6] and in assay [7] was “inactive” each time. Further, in assay [8], the Potency result was “inactive”.

As for `O=C(O)C1(C(=O)Nc2ccc(Cl)cc2Cl)CC1`, the Potency entry in assay [1], in assay [9], in [6], in assay [7] and in assay [8] was “inactive” each time.

Regarding `CCN(CC)CCNc1ccc(CNC=O)c2sc3ccc(OC)cc3c(=O)c12`, the Potency in assay [1] is 48.6 µM (active); in assay [9], 5.45 µM (active); in assay [3] it was 12.3 µM (active); in assay [6], 48.6 µM (active). Further, the Potency result in assay [7] and in [8] was “inactive” throughout.

Take `O=[N+]([O-])c1ccc(NCCO)c(OCCO)c1`: the Potency result in assay [2], in [10], in [3], in [4], in assay [5] and in assay [6] was “inactive” throughout. In addition, the Potency entry in assay [7] and in [8] was “inactive” throughout.

As to `C=CCOC(=O)CCC1CCCCC1`, the Potency result in assay [2], in [9], in assay [10], in assay [3], in assay [4] and in [5] was “inactive” each time. Moreover, the Potency result in assay [6] and in assay [7] was “inactive” throughout.

`CCO[C@H](Cc1ccc(OCCc2ccc(OS(C)(=O)=O)cc2)cc1)C(=O)O`: the Potency result in assay [1], in [4], in assay [6] and in [8] was “inactive” each time. The Potency in assay [10] was 0.12 µM (active).

As for `COc1ccc(C(=O)Nc2nc3ccccc3c(NCc3ccccc3)c2C#N)cc1`, the Potency in assay [2] was 7.7 µM (active). For the same compound, the Potency entry in assay [4], in assay [6], in assay [7] and in assay [8] was “inactive” throughout.

As to `Cc1ccc(N=Nc2c(O)c(C(=O)O)cc3ccccc23)c(S(=O)(=O)O)c1`, in assay [1], the Potency was 6.65 µM (active). Moreover, the Potency entry in assay [3], in assay [4], in [6], in assay [7] and in assay [8] was “inactive” in each case.

Regarding `Cc1nn(C)c(Oc2ccccc2)c1/C=N/OCc1ccc(C(=O)OC(C)(C)C)cc1`, the Potency result in assay [2], in assay [10], in [4], in assay [7] and in assay [8] was “inactive” in each case.

With `O=C(Cl)c1cc(C(=O)Cl)cc(C(=O)Cl)c1`, the Potency entry in assay [2], in assay [9], in [3], in assay [4] and in [7] was “inactive” in each case.

For `CN1CCC(N(Cc2cccs2)c2ccccc2)CC1`, the Potency entry in assay [1], in [10], in [4] and in assay [6] was “inactive” in each case.

On to `Brc1c2ccccc2cc2ccccc12`, for which the Potency entry in assay [1], in assay [9], in assay [4] and in assay [7] was “inactive” each time.

As to `O=C1CCCCCCCCCCCC(=O)OCCO1`, the Potency result in assay [2], in assay [9], in [10], in assay [4], in [6] and in [7] was “inactive” throughout. Moreover, the Potency entry in [8] was “inactive”.
